This is one part of a sample in which hits are shown more often than they occur.
Pf Dd2 inh = blocks in vitro growth of P. falciparum Dd2 | Potency, µM (highest dose often 28.9 µM), actives largely listed as inhibitors | AID 1347417 | 120,000 tested, 4.3% active | P. falciparum Dd2 growth, SYBR Green, 72 h; active means well fitted inhibition curve with a large enough effect; further: nearly all actives have a fitted effect of over 65% in size
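Infected erythrocytes (Dd2, 0.3% parasitemia, 2.5% hematocrit final) are added to compound in RPMI-1640/Albumax II medium, grown 72 h at 37C in low oxygen, then lysed with saponin/Triton-X containing SYBR Green and read by fluorescence.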
A number is an active result; . = inactive.

SMILES	Pf Dd2 inh
O=C1NCc2ccccc2CC12CCN(CC1=CCCCC1)CC2	.
O=S(=O)(c1ccccc1)c1nc(-c2cccs2)oc1N1CCCCC1	.
COc1ccc(CCN(Cc2ccccn2)C(=O)[C@H]2CCC[C@H](O)C2)cc1	.
CC1=C(c2ccc(Cl)cc2)S(=O)(=O)N=C1N1CCC(C(=O)NCCc2ccco2)CC1	.
CCc1nc2c(c(-c3ccc(Cl)cc3)n1)CN(Cc1ccc(OC)cc1)CC2	11µM
CCN(CC)C(=O)C(NC(=O)CC(C)C)C1CCN(C(=O)CCc2ccccc2)CC1 (stereo unspecified)	.
Clc1ccccc1C1(c2ccnc(NCc3ccccc3)n2)CCNCC1	4.47µM
CCC(C)Cc1nccc(C2(c3ccccc3Cl)CCNCC2)n1 (stereo unspecified)	4.47µM
CCc1nncn1C1CCN(S(=O)(=O)c2ccc(C)c(C)c2)CC1	.
CCN(C(=O)Cn1cc(C(=O)c2ccc(F)cc2)c(=O)c2ccc(C)nc21)c1cccc(C)c1	8.9µM
CCN1C(=O)C2(CCN(S(=O)(=O)c3ccc(Cl)c(C)c3)CC2)c2ccccc21	.
CCc1ccccc1S(=O)(=O)N1CCC(N(C(=O)COC)C2CCOCC2)CC1	.
O=C(CN1CCCc2nc(C3CC3)ncc2C1=O)NCc1cccnc1	.
COCC1CN(C2CCC2)CC12CCN(C(=O)Cc1ccccc1OC)CC2 (stereo unspecified)	12.6µM
O=C(c1ccoc1)N1CCC(N2C(=O)C(O)C23CCCCC3)CC1 (stereo unspecified)	.
COC(=O)[C@@H]1Cc2c([nH]c3ccccc23)[C@H]2C[C@@H](NCCN3CCOCC3)C[C@@H](c3ccc(F)cc3)N21	.
CC(=O)N1CCOC2(CCN(C(=O)c3ccc(Cl)cc3)CC2)C1	.
O=C(c1ccsc1)N1CCC2(CC1)CC(N(Cc1ccccc1)C1CC1)CCO2 (stereo unspecified)	.
Cc1ccc(C(=O)N2CCC3(CC2)CCN(CCc2ccccc2)c2ccccc2O3)cc1	11µM
Cn1cnc(S(=O)(=O)N2CCC3(CC2)NCCc2c3[nH]c3ccccc23)c1	.
CC#CC(=O)N1CCCCC1C(=O)Nc1ccc(-n2nc(C)cc2C)cc1 (stereo unspecified)	.
O=C(Nc1ccccc1)N1CC(Oc2ccc(-c3noc(-c4ccncc4)n3)cc2)C1	.
Cc1c(CO)cccc1NC(=O)c1ccc(CN2CCCC(C)C2)cc1 (stereo unspecified)	.
CCC1Oc2ccc(NC(=O)c3ccccc3F)cc2CN(Cc2ccccc2F)C1=O (stereo unspecified)	5.6µM
CCn1nccc1C(=O)N1C[C@@H]2CCCN3CCC[C@@H]([C@H]23)[C@H]1CCCC(=O)NCC1CC1	.
SMILES	Pf Dd2 inh
C[C@H]1CCCN1C(=O)c1nnc(COc2ccccc2)n1-c1ccccc1	.
Cc1ccc(NC(=O)Cn2cc(C(=O)c3ccco3)c3ccccc32)cc1C	8.9µM
Cc1ccc([S+](=O)([O-])NC[C@@H]2CC[C@H]3C[C@@H]2C3(C)C)cc1	.
CCN1c2cc(C(=O)Nc3ccc(OC(F)(F)F)cc3)ccc2C(=O)N2CCCC21 (stereo unspecified)	.
COc1cccc(C(=O)N2CCC[C@H]2c2nc(-c3ccccc3)no2)c1	.
CC1(C(=O)NCc2ccncc2)CCc2cnc(NCc3ccccc3)nc21 (stereo unspecified)	.
CCOC(=O)c1cc(-c2ccccc2)n(-c2cccc(C(=O)N(CC)c3ccccc3)c2)c1C	.
Cc1ccc(N2C(=O)CS(=O)(=O)C23C(=O)N(Cc2ccc(Cl)cc2)c2ccccc23)cc1C (stereo unspecified)	2.2µM
O=C(Nc1ccc2oc(-c3ccccc3)nc2c1)C1CCN(c2cnn(Cc3ccccc3)c(=O)c2)C1 (stereo unspecified)	2.5µM
CC1=C[C@@H](CO)[C@H](C(C)C)C[C@H]1Cc1nnc(Cc2c[nH]c3ccccc23)o1	.
COC[C@H]1CCCN1Cc1cn(-c2ccccc2C)nc1-c1ccc(OC)c(F)c1	.
COc1cc(CNC(=O)c2cc3cn(C(C)C)cc3s2)cc(OC)c1	13µM
COc1ccccc1NC(=O)C1=C(C)Nc2nc(SCC(=O)c3ccc(C)cc3)nn2C1c1ccc(F)cc1 (stereo unspecified)	.
Cc1cc(C)cc(NS(=O)(=O)c2ccc3[nH]cc(C(=O)NCCc4ccccc4)c(=O)c3c2)c1	.
O=C1CC(c2ccccc2)N(C(=O)CNC(=O)NC2CCCCC2)CCCCCCN1 (stereo unspecified)	.
COCCOC1CCOC2(CCN(C(=O)Cc3c[nH]c4ccccc34)CC2)C1 (stereo unspecified)	11µM
CCn1ccc(C(=O)N2CCC(c3nn(C)c(=O)n3CCc3ccccc3)CC2)n1	.
O=C1CCCCC(CNC(=O)c2cccnc2)N1 (stereo unspecified)	.
O=C(C[C@@H]1CCNC[C@@H]1Cc1cc(-c2ccccc2)on1)NC1CC1	.
COc1ccccc1CN1CC(C(=O)NCc2ccncc2)C2(CCOCC2)C1 (stereo unspecified)	.
O=C(NCc1ccccc1)O[C@H]1COCCN(c2nc3ccccc3o2)C1	.
O=C1NCCCCCN(C(=O)NC2CCCCC2)[C@@H]2C[C@@H](C(=O)N3CCc4ccccc4C3)C[C@H]12	8.9µM
Cn1cncc1C(=O)N1CCCn2ccnc2C1c1ccccc1 (stereo unspecified)	.
CC1CCCCN1Cc1nnc2cc(-c3nc(-c4ccccc4)no3)ccn12 (stereo unspecified)	.
Cn1ncc2c(N3CCN(c4cccc(Cl)c4)CC3)ncnc21	.
SMILES	Pf Dd2 inh
CCOC(=O)c1[nH]c(C)c(CCC(=O)NCc2ccccc2)c1C	.
COc1ccc(N2CCN(C(=O)c3cc4c(=O)n(Cc5ccccc5)ccc4nc3C)CC2)cc1	.
CCCOCc1cc(CN2CCN(c3cccc(Cl)c3)CC2)c(O)c2ncccc12	3.16µM
COCCN1CCOC2(CCN([S+](=O)([O-])c3ccccc3C)CC2)C1=O	.
COc1coc(CN2CCCC(CCc3ccccc3F)C2)cc1=O (stereo unspecified)	.
Cc1ccc(C(C)NC(=O)CNC23CC4CC(CC(C4)C2)C3)cc1 (stereo unspecified)	6.31µM
Cc1ccc(Cn2c(C3CCN(C(=O)c4ccc(C)cc4)CC3)n[nH]c2=O)cc1	.
O=C1CCN(Cc2cccc(F)c2)CCCCCCN1	.
COc1ccc(C(=O)N2CCCC3(CN[S+](=O)([O-])c4ccccc4N3)C2)cc1 (stereo unspecified)	.
Cc1nn(C)c(C)c1CCC(=O)N1CCN(C(=O)N2CC3CC(C2)[C@H]2CCCC(=O)N2C3)CC1 (stereo partly specified)	.
CCOC(=O)c1cnc2ccc(OCC)cc2c1NCCc1ccc(OC)c(OC)c1	4.5µM
Cc1ncsc1CN1CCCCCNC(=O)CC1c1ccccc1 (stereo unspecified)	.
CC(C)C(=O)Nc1ccc2c(c1)CN(CCc1ccc(F)cc1)C(=O)C(C)O2 (stereo unspecified)	.
COc1ccc2c(c1)CN(C1COC1)CC[C@H]1COC(=O)N21	.
NC[C@H]1O[C@@H](CO)[C@@H](O)[C@H]1N1CCN(c2ncccn2)CC1	.
